Screens (PubChem)
Shown are actives, neighbours in structure and some others; about 3.6% of the full set was active somewhere.
mHTT CaM bind = inhibitors of human mutant huntingtin-calmodulin interaction; AlphaScreen His-mHTT/GST-CaM binding, luminescence; inhibition, % at 15 µM; P42858; 3.6% of 190,000 active; AID 1671202;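 also: 0% = both proteins with DMSO and 100% = one protein alone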
Pf apPOL block = Pf-apPOL DNA polymerase inhibition. Recombinant Pf-apPOL, molecular beacon fluorescence, 1.5 h. inhibition, % at 10 µM. 0.25% of 210,000 active. AID 1794808
An asterisk follows results filed as active; . = not tested or not shown; + = active, no number. Rule as the data show it: active = inhibition above about 50%; inactive = the rest.

SMILES | mHTT CaM bind | Pf apPOL block
NC(=O)c1ccc(NS(=O)(=O)c2ccccc2[N+](=O)[O-])cc1 | 3.3 | -2.4
O=C(O)c1sccc1S(=O)(=O)N1CCN(c2ncc(C(F)(F)F)cc2Cl)CC1 | . | -2.4
COc1cc(C(CCN2CCCCC2)c2c(OC)cc(OC)c3c2OC(=O)CC3c2ccc(N(C)C)cc2)cc(OC)c1OC (centres undefined) | 78.3* | -9.1
COc1ccc2c(c1)OC(=Cc1ccc(OS(C)(=O)=O)c(OC)c1)C2=O | 5.5 | -19.8
Cc1nc(C)c(-c2csc(NCc3ccco3)n2)s1 | 11.8 | -6.2
Oc1ccc(Oc2ncc(Cl)cc2Cl)cc1 | -3.0 | .
Cc1ccc(NC(=O)N2CCn3cccc3C2C)cc1F (centres undefined) | 5.3 | 78.8*
O=C(CCC(=O)N1CC2CCCN2c2ccccc21)NCCc1ccc(Cl)cc1 (centres undefined) | 74.8* | -1.3
COc1ccc(-c2noc(C3CCN(CC(=O)Nc4ccccc4C)CC3)n2)cc1 | 66.0* | -1.5
O=C(CSC1CCCC1)NCCOc1ccc(-c2ccccn2)nn1 | 100.3* | -9.4
O=C(C[C@H]1C(=O)N(c2ccc(Br)cc2)C[C@@H]1Cc1ccccc1)Nc1ccccc1 | 50.8* | -5.1
Cc1ccc(C(=O)O)cc1-c1ccc(/C=C2/NC(=O)NC2=O)o1 | 15.0 | -0.2
COc1cccc(-c2nc(C3CCN(S(=O)(=O)c4ccc(C(C)=O)cc4)CC3)no2)c1 | 5.4 | -7.4
O=C(Nc1nc2n(n1)C(c1ccccc1)C=C(c1ccccc1)N2)c1ccccc1 (centres undefined) | 59.0* | 0.3
CCOc1ccccc1S(=O)(=O)N1CCc2nc(NC(=O)c3cnccn3)sc2C1 | 50.1* | 18.5
OCC(O)Cn1c2ccc(Br)cc2c2cc(Br)cc(Br)c21 (centres undefined) | 98.0* | 2.6
CCNC(=O)c1cc(=O)[nH]c2c(C)cccc12 | 2.3 | -0.2
CCc1cc2c(cc(C(N)=O)n2C)s1 | 8.7 | -2.6
O=C(/C=C/c1cccc([N+](=O)[O-])c1)Nc1cccc(Cl)c1Cl | 0.0 | 0.9
C=CCOC(=O)Oc1ccc2c(=O)c(-c3ccccc3OC)coc2c1 | 23.0 | 7.9
CC(=O)c1ccc(N=Cc2cc(Br)cc(Cl)c2O)cc1 | 5.0 | 45.7
Ic1ccc(Nc2ncnc3c2cnn3-c2ccccc2)cc1 | 1.0 | 0.1
O=S(=O)(NCCN1CCCC1)c1cccc2nsnc12 | -3.8 | 6.2
CCNS(=O)(=O)c1cccnc1Nc1cccc(Cl)c1 | -13.9 | -2.1
CC1=Nc2ccc(CCC(=O)O)cc2C1(C)C | 3.9 | 6.7
SMILES | mHTT CaM bind | Pf apPOL block
CC(C)(C)c1ccc(N2C(=O)CC(c3ccccc3)C2=O)cc1 (centres undefined) | . | 1.9
c1ccc(N=C2C(Nc3ccccc3)=Nc3ccccc32)cc1 | 63.0* | -0.4
Cc1cccc2c1NC1(CCN(C(=O)C(C)(C)CCl)CC1)NC2=O | -5.2 | 2.7
Cn1nc(C(=O)NCc2ccccc2)c2c1CCN(C(=O)c1ccc(Cl)cc1)C2 | -0.2 | -3.3
CN(C)CCCN(C(=O)Cc1ccccc1)c1nc2ccc(Br)cc2s1 | 100.2* | -5.5
COc1ccc(-c2csc(/C(C#N)=C/c3ccco3)n2)cc1 | -10.7 | 4.0
COc1ccc(CCNC(=O)Cn2cc(OC)c(=O)cc2CO)cc1OC | -3.1 | -2.5
COc1ccc(NC(=O)CN2C(=O)C(c3ccccc3)=NC23CCC(C)CC3)cc1OC (centres undefined) | 7.6 | -7.9
O=C(NCc1ccccc1)c1ccc(N2C(=O)CSC23C(=O)Nc2ccccc23)cc1 (centres undefined) | 13.0 | -3.3
O=C(Cc1cccs1)OCc1cc(-c2ccc(F)cc2F)on1 | -98.7 | 2.3
COc1ccc(-c2cc(C(F)(F)F)n3ncc(C(=O)N4CCCC4)c3n2)cc1 | -6.0 | -7.1
Cc1[nH]n(-c2ccccc2)c(=O)c1C=Nc1cc(Br)ccc1O | 89.0* | 0.9
COc1cccc(/C=C2\Cc3ccccc3C2=O)c1OC | -2.0 | -4.8
O=C(Nc1nc(-c2ccccn2)cs1)c1ccc(S(=O)(=O)N2CCOCC2)cc1 | 3.0 | -7.5
CS(=O)(=O)N(Cc1ccccc1)c1ccccc1C(=O)NCCSc1ccc(Cl)cc1 | 52.0* | -11.8
CCC1=NN(C(=O)c2ccc(C)cc2)C(O)(c2ccc(Br)cc2)C1 (centres undefined) | 70.0* | 19.9
O=C(OCC12CC3CC(CC(C3)C1)C2)c1ccccc1 | -35.4 | -1.2
Cc1ccc(S(=O)(=O)C(CN)c2cccs2)cc1 (centres undefined) | -15.6 | 69.3*
O=C(CCCn1c(=O)[nH]c2ccccc2c1=O)NCCC1=CCCCC1 | -15.9 | 2.4
Cc1cccc(CN2CCN(C3CCN(C(=O)Nc4ccc(F)c(Cl)c4)CC3)C2=O)c1 | -4.8 | 5.8
COc1cc(OC)c2c(-c3ccccc3)cc(=O)oc2c1C(CC(=O)N1CCCC1)c1ccc2c(c1)OCO2 (centres undefined) | 68.9* | 1.1
